Screening data as filed in PubChem.
Sm TGR block = S. mansoni TGR enzyme inhibition; Q962Y6; purified TGR, DTNB reduction, TNB absorbance 405 nm; Potency, µM (doses to about 114 µM), actives largely listed as inhibitors; hit rate 3% among 360,000; AID 485364; also: nearly all actives have a fitted effect of over 60% in size
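Kinetic colorimetric format: TGR-catalysed, NADPH-driven DTNB reduction monitored via TNB absorbance. Enzyme dispensed at 20 nM; compound exposure 15 min at room temperature before reaction start.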
RE007 growth inh = less growth of the S. pombe RE007 Vpr strain; Potency, µM (top dose mostly 92.2 µM), hits mostly inhibitors; hit rate 0.21% among 360,000; S. pombe RE007 Vpr strain, BacTiter-Glo ATP luminescence, 24 h; active = well fitted falling curve with a large enough effect; inconclusive = small, poorly fitted or top-dose-only effect; inactive = no such curve, though single readings can be large or run the other way; also: nearly all actives have a fitted effect of over 50% in size
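Fission yeast RE007 carrying one integrated HIV-1 vpr copy, seeded at OD 0.01 in PMG+AL medium with 23 nL pinned compound. Grown 24 h at 30 degrees; viability read by BacTiter-Glo luminescence after 5 min.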
AmpC no deterg = AmpC beta-lactamase inhibition without detergent. hit rate 0.52% among 330,000. AmpC nitrocefin hydrolysis, absorbance 480 nm, 0.0001% Triton. P00811. AID 485341. Potency, µM (doses to about 57.1 µM), actives largely listed as inhibitors; also: nearly all actives have a fitted effect of over 20% in size
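AmpC (5.3 nM in the dispensed reagent) in 20 mM phosphate pH 7.0 with 0.01% (detergent screen) or 0.0001% Triton X-100 was preincubated with compounds for 15 min at room temperature. Nitrocefin was then added from an 800 uM solution, and hydrolysis was followed at 480 nm.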
AmpC inh detg = AmpC beta-lactamase inhibition with detergent present; AID 485294; hit rate 0.041% among 370,000; AmpC hydrolysis of nitrocefin, absorbance 480 nm, 0.01% Triton; Potency, µM (highest dose often 114 µM), most hits filed as inhibitors; also: nearly all actives have a fitted effect of over 25% in size
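20 mM phosphate pH 7.0 + 0.01% (detergent screen) or 0.0001% Triton X-100; 5.3 nM AmpC reagent; cpd preinc 15 min RT; nitrocefin (800 uM stock) to start; A480 q20 s × 4 min; Activity was normalised to no-enzyme and no-compound control wells.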
Giardia FBPA inh = inhibitors of Giardia lamblia fructose-1,6-bisphosphate aldolase; Potency, µM (series often up to 59.6 µM), most hits filed as inhibitors; purified Giardia FBPA; AID 2451; hit rate 0.71% among 290,000; also: nearly all actives have a fitted effect of over 55% in size
Target sequence (A8B2U2 whole entry, looked up): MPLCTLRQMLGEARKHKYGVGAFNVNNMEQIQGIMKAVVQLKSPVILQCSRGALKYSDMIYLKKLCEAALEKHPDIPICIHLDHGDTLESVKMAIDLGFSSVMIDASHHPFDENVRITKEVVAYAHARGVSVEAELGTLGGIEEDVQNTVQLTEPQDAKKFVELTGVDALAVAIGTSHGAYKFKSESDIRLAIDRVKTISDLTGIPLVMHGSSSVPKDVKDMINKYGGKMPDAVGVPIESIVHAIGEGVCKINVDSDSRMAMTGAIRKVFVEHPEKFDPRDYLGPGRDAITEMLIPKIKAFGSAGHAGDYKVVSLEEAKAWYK
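40 nM FBPA preincubated 10 min at RT with compound (up to 57.5 uM final), then substrate plus GAPDH/TPI/NAD/arsenate coupling and diaphorase/resazurin added. Fluorescence read after 20 min at RT, 525/598 nm.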
Each line names hits and unclear results; the compound was inactive in the other large screens; ! = not confirmed by another sample. An excerpt weighted towards active compounds, which were near 3.4% of everything screened. Unless noted, calls follow the shape of the dose curve; as a rule, active = well fitted curve in the direction sought with a large enough effect; inconclusive = small, poorly fitted or top-dose-only effect, or another doubt; inactive = no such curve, though single readings can be large; an effect the other way counts as inactive or inconclusive.

NS(=O)(=O)c1ccc(N2N=C(c3ccc(Br)cc3)CC2c2ccc(F)cc2)cc1 (centres undefined)	AmpC no deterg 5.6µM
COc1ccc(-c2ccc(CCC(=O)O)n2-c2ccccc2O)cc1	Sm TGR block 28µM!
CC(=O)[O][Hg][c]1ccccc1	Giardia FBPA inh 17.7µM (no result: Sm TGR block, RE007 growth inh, AmpC no deterg, AmpC inh detg)
CC(NC(=O)CNC(=O)[C@@H]1Cc2ccccc2CN1)c1ccccc1 (some centres undefined)	AmpC inh detg inconclusive
COc1ccc(C(=O)Nc2ccccc2C(=O)NCc2cccnc2)cc1OC	none
CN(C)/C=N/c1ncc(-c2ncc(C(F)(F)F)cc2Cl)cn1	none
O=C(Cc1cccs1)OCC(=O)c1ccco1	Sm TGR block 25.1µM
O=C(NCc1ccccn1)c1cc2n(n1)C(C(F)(F)F)CC(c1ccco1)N2 (centres undefined)	Sm TGR block 40µM
Cc1n[nH]c(=O)c2c(NC(=O)CSc3nnc(-c4ccncc4)n3C)oc(C)c12	Sm TGR block inconclusive (no result: Giardia FBPA inh)
CCOC(=O)N1CCC(NC(=O)C2CCN(S(=O)(=O)c3ccc4c(c3)oc(=O)n4C)CC2)CC1	none
O=[N+]([O-])/C(C(Cl)=C(Cl)Cl)=C1\Nc2ccccc2O1	Sm TGR block 14.1µM, Giardia FBPA inh inconclusive
COc1ccccc1/C=C1\SC(=S)N(CCC(=O)NNC(=O)c2ccccc2O)C1=O	AmpC no deterg 15.8µM
COc1ccc(OC)c(-c2csc(NC(=O)COC(=O)c3ccc(NC(=O)CC#N)cc3)n2)c1	AmpC no deterg 25µM, AmpC inh detg inconclusive (no result: Giardia FBPA inh)
COc1cccc(-c2nccc(NCc3cccnc3)n2)c1	none (no result: Sm TGR block, RE007 growth inh, AmpC no deterg, AmpC inh detg)
COC/C=C/C1=CC2=CC(=O)C(C)(OC(=O)c3cnc4ccccc4n3)C(=O)C2=CN1c1ccc(CO)cc1 (centres undefined)	Sm TGR block 45µM, AmpC inh detg inconclusive, Giardia FBPA inh inconclusive (no result: RE007 growth inh)
Cc1cccc(C)c1OCC(=O)N=Nc1c(O)[nH]c2ccc(Br)cc12	none
CCC(=O)c1ccc(OCC(=O)c2ccc3c(c2)NC(=O)CO3)cc1	none
CNc1cc(NS(=O)(=O)c2ccc(N)cc2)nc(NC)n1	AmpC inh detg inconclusive
S=C(NCc1ccccc1)Nc1ccc2cn[nH]c2c1	Sm TGR block 40µM
COc1ccccc1CN1CCCCC1c1cccnc1 (centres undefined)	none
O=C1C2C3C=CC(CNS(=O)(=O)c4ccccc4[N+](=O)[O-])(O3)C2C(=O)N1c1ccccc1 (centres undefined)	Sm TGR block 3.2µM, RE007 growth inh 5µM
COc1ccc(S(=O)(=O)NCC(c2ccco2)S(=O)(=O)c2ccc(C)cc2)cc1F (centres undefined)	Sm TGR block 0.4µM (no result: RE007 growth inh, AmpC no deterg, Giardia FBPA inh)
COc1ccc(-c2cc(CNS(=O)(=O)c3cc(OC)ccc3OC)on2)cc1	none
CC(C)Cn1c(C(C)C)nc([N+](=O)[O-])c1Sc1ccc(Cl)cn1	AmpC inh detg inconclusive
CCOc1ccc(NC(=O)c2c(NCc3ccc(C)o3)sc3c2CCCCC3)cc1	Sm TGR block 8.91µM (no result: RE007 growth inh, AmpC no deterg, Giardia FBPA inh)
O=[N+]([O-])c1ccccc1S(=O)(=O)NCc1ccco1	none
COc1cccc(CN2CCNC(=O)C2CC(=O)N(C)CC2CCOCC2)c1 (centres undefined)	Sm TGR block inconclusive (no result: Giardia FBPA inh)
CCN(C(=O)c1sc2nc3n(c(=O)c2c1C)CCCCC3)c1ccc(OC)cc1	Sm TGR block 22µM (no result: RE007 growth inh, AmpC no deterg, Giardia FBPA inh)
CS(=O)(=O)N1N=C(c2ccco2)CC1c1ccco1 (centres undefined)	Sm TGR block 20µM, AmpC inh detg inconclusive
O=C(NC(=S)Nc1cccnc1)c1cccs1	Sm TGR block 10µM, Giardia FBPA inh inconclusive
O=S(=O)(/N=C(/Sc1ccccc1)c1ccccc1)c1ccccc1	Sm TGR block 1.78µM
O=Cc1sc(Nc2ccccc2)nc1Cl	RE007 growth inh inconclusive
COCCn1nnnc1C(c1ccc2ncccc2c1)N1CCN(c2ccccc2F)CC1 (centres undefined)	none
CN(C)N1C(N)=C(C#N)C(c2cccs2)C2=C1CC(C)(C)CC2=O (centres undefined)	Giardia FBPA inh 17.7µM
COc1ccc(-c2nnc3ccc(SCC(=O)N4CCCCC4)nn23)cc1OC	AmpC inh detg inconclusive
COc1ccc(-c2ccc(CCC(=O)O)n2CC(=O)Nc2cccc(C(F)(F)F)c2)cc1	none (no result: RE007 growth inh, AmpC no deterg, Giardia FBPA inh)
